SMILES strings stand for the structures. About 390 (7%) of roughly 5,600 compounds showed an effect of 50% or more. The sample holds strong results, similar compounds and a random draw of the others, so the mix is not that of the screen. Residues, ends and D or L forms follow the SMILES beside them.

Results on 53 compounds are retold here after ChEMBL document CHEMBL4808148, “HDAC6 screening dataset using tau-based substrate in an enzymatic assay yields selective inhibitors and activators” (2021).

The experiment addresses T1, Protein deacetylase HDAC6 (Homo sapiens) (UniProt Q9UBN7).
T1 sequence (whole entry): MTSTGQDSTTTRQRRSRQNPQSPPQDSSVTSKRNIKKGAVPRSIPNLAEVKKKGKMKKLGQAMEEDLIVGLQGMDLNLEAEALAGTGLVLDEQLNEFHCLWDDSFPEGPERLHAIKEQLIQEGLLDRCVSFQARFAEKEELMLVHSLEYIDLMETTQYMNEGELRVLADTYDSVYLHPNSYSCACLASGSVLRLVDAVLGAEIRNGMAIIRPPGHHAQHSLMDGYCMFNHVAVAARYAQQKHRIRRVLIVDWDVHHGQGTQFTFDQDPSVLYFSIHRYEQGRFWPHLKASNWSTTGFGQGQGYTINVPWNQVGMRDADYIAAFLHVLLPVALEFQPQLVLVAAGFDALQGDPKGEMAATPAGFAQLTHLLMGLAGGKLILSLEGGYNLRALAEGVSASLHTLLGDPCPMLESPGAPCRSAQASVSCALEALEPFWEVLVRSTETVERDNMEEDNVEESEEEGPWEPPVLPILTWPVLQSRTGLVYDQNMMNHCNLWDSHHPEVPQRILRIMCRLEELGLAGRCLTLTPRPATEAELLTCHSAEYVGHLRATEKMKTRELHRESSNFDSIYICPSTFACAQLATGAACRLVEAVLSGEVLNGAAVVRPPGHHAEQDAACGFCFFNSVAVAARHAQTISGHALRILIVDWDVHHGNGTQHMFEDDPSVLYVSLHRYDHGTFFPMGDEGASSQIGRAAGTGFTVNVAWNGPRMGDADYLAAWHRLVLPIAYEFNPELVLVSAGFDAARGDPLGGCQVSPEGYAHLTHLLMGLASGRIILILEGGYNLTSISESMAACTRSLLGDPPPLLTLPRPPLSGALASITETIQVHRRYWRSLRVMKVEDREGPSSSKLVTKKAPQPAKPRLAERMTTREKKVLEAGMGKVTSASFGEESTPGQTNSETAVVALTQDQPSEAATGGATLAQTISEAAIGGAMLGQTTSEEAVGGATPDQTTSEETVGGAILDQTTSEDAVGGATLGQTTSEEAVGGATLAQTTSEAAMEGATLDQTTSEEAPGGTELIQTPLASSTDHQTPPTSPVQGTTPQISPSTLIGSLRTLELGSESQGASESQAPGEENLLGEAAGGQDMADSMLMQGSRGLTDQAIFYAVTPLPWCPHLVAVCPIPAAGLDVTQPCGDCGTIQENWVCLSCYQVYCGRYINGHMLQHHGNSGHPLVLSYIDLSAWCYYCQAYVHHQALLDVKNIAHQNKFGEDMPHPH
The following applies: at 10 µM.

The term inhibition denotes the relative decrease from the control value, in per cent. In the case of `c1cc(-c2sc(-c3ccncc3)c(-c3ccncc3)c2-c2ccncc2)ccn1`, the inhibition is 17%. Under `O=c1c2ccccc2nc2n1CCCCC2` stands 111%.

With `O=C1c2ccccc2C(=O)C1c1ccccc1`, the inhibition was 7.2%.

Take `CCc1cncnc1N1CCN(Cc2nc3cc(C(F)(F)F)ccc3[nH]2)CC1`: the inhibition turned out to be 2.81%. For `c1ccc(Oc2cccnc2)cc1` the value was 10.2%; for `Cc1c(-c2ccccc2)oc2c(C(=O)OCCN3CCCCC3)cccc2c1=O`, 11.8%.

Take `CCCCC1=NC2(CCCC2)C(=O)N1Cc1ccc(-c2ccccc2-c2nnn[nH]2)cc1`: the inhibition was -8.81%. For `NC(=O)NC1NC(=O)NC1=O` (stereo not drawn) the value was 1.79%; for `Cc1ccc(Sc2ccccc2N2CCNCC2)c(C)c1`, -7.14%; for `NCC(=O)N[C@@H](CCC(N)=O)C(=O)O` (H-Gly-Gln-OH), 29.1%. With `CCCc1nc2c(C)cc(-c3nc4ccccc4n3C)cc2n1Cc1ccc(-c2ccccc2C(=O)O)cc1`, the inhibition turned out to be 65%.

For `CNC(=O)c1c(C)oc2cc(Oc3ncnc4cc(OC)c(OC)cc34)ccc12`, the inhibition was -6.42%. For `COc1cnc(-n2cnc(C)n2)c2[nH]cc(C(=O)C(=O)N3CCN(C(=O)c4ccccc4)CC3)c12` the value was 12.8%. For `c1cc(CN2CCCCC2)cc(OCCCNc2nc3ccccc3s2)c1` the value was 59.6%; for `CC(=C\c1ccc(Cl)cc1)/C(C)=N/O`, 2.85%; for `COc1ccc2cc3[n+](cc2c1OC)CCc1cc2c(cc1-3)OCO2`, -6.81%. In the case of `CCOc1ccccc1C(N)=O`, the inhibition amounted to 18.7%. For `Cc1cc(C)c2c(N)c(C(=O)NCc3ccc(Cl)cc3)sc2n1` the value was 16.5%.

`CCCc1c(OCC(O)COc2ccc3c(=O)cc(C(=O)O)oc3c2CCC)ccc(C(C)=O)c1O` (stereo not drawn): the inhibition amounted to 22.7%. Under `CN(C)CCCN1c2ccccc2Sc2ccc(C(F)(F)F)cc21` stands 89.2%; under `O=C1c2c(O)ccc(O)c2C(=O)c2c(NCCNCCO)ccc(NCCNCCO)c21`, 28.6%.

As for `CN(C)CCN(Cc1cccs1)c1ccccn1`, the inhibition was determined as 11.5%. For `CCCCc1nc(Cl)c(C(=O)O)n1Cc1ccc(-c2ccccc2-c2nn[nH]n2)cc1` the value was 6.5%; for `COc1ccc2c(c1)N(C[C@H](C)CN(C)C)c1ccccc1S2`, 14.6%; for `Cn1c(=O)c2c(ncn2CCOC(=O)C(C)(C)Oc2ccc(Cl)cc2)n(C)c1=O`, 23.6%. For `NC(=O)Nc1sc(-c2ccc(F)cc2)cc1C(N)=O` the value was 81.4%; for `COc1ccc(-c2cc(=O)c3c(O)cc(O[C@@H]4O[C@H](CO[C@@H]5O[C@@H](C)[C@H](O)[C@@H](O)[C@H]5O)[C@@H](O)[C@H](O)[C@H]4O)cc3o2)cc1O`, 30.2%; for `C=C1/C(=C\C=C2/CCC[C@]3(C)[C@@H]([C@H](C)CC[C@@H](O)C(C)C)CC[C@@H]23)C[C@@H](O)C[C@@H]1O`, 24.3%.

`CCCn1c(=O)c2[nH]c(-c3cnn(Cc4cccc(C(F)(F)F)c4)c3)nc2n(CC)c1=O`: the inhibition worked out at 101%. Regarding `COc1cc2nc(N3CCC(N4CCCCC4)CC3)nc(NC3CCCCCC3)c2cc1OC`, the inhibition is 0.07%. For `CC[C@H](C)[C@H](N)C(=O)O` the value was 9.28%; for `O=C(NC1CCNCC1)c1n[nH]cc1NC(=O)c1c(Cl)cccc1Cl`, 42.4%. Under `O=C(O)Cc1ccc(-c2ccccc2)cc1` stands 10.6%; under `CC(=O)Oc1ccccc1C(=O)O`, 2.2%; under `CO[C@H]1CC[C@@H](C(=O)c2ccc3nc4c(cc3c2)CCCO4)CC1`, 61%.

Take `COC(=O)C1=C(C)NC(C)=C(C(=O)OCCSc2ccccc2)C1C` (stereo not drawn): the inhibition is -9.24%.

As for `N#C/C(=C\c1ccc(O)c(O)c1)C(N)=O`, the inhibition was 16.6%. Under `C[C@@H]1O[C@@H](O[C@H]2[C@H](Oc3cc(O)c4c(c3)O[C@H](c3ccc(O)cc3)CC4=O)O[C@H](CO)[C@@H](O)[C@@H]2O)[C@H](O)[C@H](O)[C@H]1O` stands 11.8%; under `COc1ccc(-c2nc(N3CCOCC3)c3sc(CN(C)c4ncc(C(=O)NO)cn4)cc3n2)cn1`, 98%; under `CC(=O)c1ccc2c(c1)N(CCCN1CCC(CCO)CC1)c1ccccc1S2`, 76.9%. Under `CC(C)COc1ccc(CNC(=O)N(Cc2ccc(F)cc2)C2CCN(C)CC2)cc1` stands -8.99%. On to `Cn1nnc(-c2ccc(-c3ccc(N4C[C@H](CO)OC4=O)cc3F)cn2)n1`, for which the inhibition stood at 67.9%.

Regarding `CCC[C@H](NC(=O)[C@@H]1[C@H]2CCC[C@H]2CN1C(=O)[C@@H](NC(=O)[C@@H](NC(=O)c1cnccn1)C1CCCCC1)C(C)(C)C)C(=O)C(=O)NC1CC1`, the inhibition was -8.83%.

Regarding `CCC(=N\O)/C(C)=C/c1ccc(F)cc1`, the inhibition amounted to 47.7%. Under `COc1cc(C(=O)NC2CCN(C)CC2)c(F)cc1Nc1ncc2c(n1)N(C1CCCC1)CC(F)(F)C(=O)N2C` stands 2.87%. For `C[n+]1ccccc1C=NO` the value was 0.38%. For `CNC(=O)[C@H]1O[C@@H](n2cnc3c(NCc4cccc(I)c4)ncnc32)[C@H](O)[C@@H]1O` the value was 9.22%; for `Nc1ccc(/N=N/c2ccccc2)c(N)n1`, 102%. On to `Cc1cccc(/C=N/Nc2cc(N3CCOCC3)nc(OCCc3ccccn3)n2)c1`, for which the inhibition was 1.14%. `CC(=O)C(=Cc1cc(O)c(O)c([N+](=O)[O-])c1)C(C)=O`: the inhibition amounted to 13.4%. Under `CN(C)CCOC(=O)COc1ccc(Cl)cc1` stands 1.19%; under `COc1cc(Br)c(Nc2nc(-c3c(C)nc4ncccn34)cs2)c(Br)c1`, -6.53%. Under `O=C(O)c1ccc2nc(-c3cc(Cl)cc(Cl)c3)oc2c1` stands 76.5%.
